ATXN2 expr inh = ATXN2 expression inhibition. Potency, µM (titrated, usually from 57 µM), for the others: at the top dose activity change, negative = inhibition, most hits filed as inhibitors. AID 1745845. HEK-293 ATXN2-luciferase reporter, luminescence, 24 h. actives 0.72% (n = 360,000); further: on the % scale 0 is the no-effect control and ±100 the full control effect; nearly all actives have a fitted effect of over 55% in size
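qHTS (up to 57 uM final) was run with 24 h compound exposure of reporter cells at 37 °C. Each well was multiplexed: SteadyGlo luminescence measured ATXN2-luciferase expression after a fluorogenic Gly-Phe-AFC viability readout (25 uM final).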
HT1080NT lethal = kills 2HG-producing HT-1080-NT fibrosarcoma cells. HT-1080-NT fibrosarcoma viability, CellTiter-Glo ATP luminescence, 48 h. actives 1.6% (n = 360,000). AID 686970. Potency, µM (titrated, usually from 46.1 µM), for inactives: at the highest dose activity, negative = less viability, most hits filed as cytotoxic;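 further: NT is the 2HG producing partner of a matched IDH1 knockdown line; 0% = DMSO-treated cells and -100% = media-only wells without cells; nearly all actives have a fitted effect of over 55% in size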
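Fibrosarcoma NT cells, 750 per well in 5% FBS RPMI, were exposed to compound for 48 hours. Viability: CellTiter-Glo luminescence.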
KB-V1 MDR tox = kills drug-selected multidrug resistant KB-V1 cells | Potency, µM (doses to about 46.1 µM), usual class: cytotoxic | actives 3.4% (n = 400,000) | KB-V1 MDR cells viability, CellTiter-Glo, 72 h | AID 1347076; further: on the % scale 0 is the no-effect control and ±100 the full control effect; nearly all actives have a fitted effect of over 60% in size
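Following 72 h at 37 degrees C with compound, KB-V1 cell viability was read by CellTiter-Glo luminescence, medium being phenol-red-free DMEM plus 10% FBS; concentration-response parameters came from normalized, curve-fitted qHTS data.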
KB-3-1 tox = kills parental KB-3-1 adenocarcinoma cells | KB-3-1 viability, CellTiter-Glo ATP luminescence, 72 h | Potency, µM (series often up to 46.1 µM), hits mostly cytotoxic | actives 1.4% (n = 400,000) | AID 1347075; further: on the % scale 0 is the no-effect control and ±100 the full control effect; nearly all actives have a fitted effect of over 60% in size
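Parental KB-3-1 viability, qHTS format: 72 h compound exposure, 37 °C; CellTiter-Glo; media-only wells and DMSO plates as controls; concentration-effect fits on corrected data.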
S2 tox = reduces viability in counter-screen for ATXN expression inhibitors. S2 cells (HEK-293 line with an ATXN2-luciferase reporter) viability, CellTiter-Fluor protease fluorescence, 24 h. Potency, µM (highest dose often 56.7 µM), actives largely listed as cytotoxic. actives 0.49% (n = 400,000). AID 651635; further: nearly all actives have a fitted effect of over 40% in size
HT1080 IDH1KD tx = toxicity to HT-1080 IDH1 knockdown cells (counter line); HT-1080 IDH1 knockdown viability, ATP luminescence, 48 h; Potency, µM (highest dose often 46.1 µM), inactives show at the highest dose activity, negative = toxicity, usual class: cytotoxic; actives 2% (n = 360,000); AID 686971;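 further: 0% = DMSO wells and -100% = cell-free medium wells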
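Knockdown cells (IDH1KD HT-1080) received compounds 2 h after plating at 750 cells/well and were kept 48 h at 37 °C in 5% FBS RPMI. A CellTiter-Glo luminescence read gave % activity for curve fitting.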
* marks the source's active call; other numbers are inactive results; i = inactive; u = inconclusive; x = no result shown; [ ] = remark or other dose. In the library only some 6.2% were active in any assay of this set; here they are far more common. The call rests on the fitted dose curve; in most records, active means well fitted curve in the direction sought with a large enough effect; inconclusive means small, poorly fitted or top-dose-only effect, or another doubt; inactive means no such curve, though single readings can be large; an effect the other way counts as inactive or inconclusive. Potency means the concentration at half of the fitted maximal effect.

SMILES	ATXN2 expr inh	HT1080NT lethal	KB-V1 MDR tox	KB-3-1 tox	S2 tox	HT1080 IDH1KD tx
COc1ccc(OCc2n(CC(=O)OC3CC(C)CCC3C(C)C)c3ccccc3[n+]2C)cc1 (stereo not given)	u	5.8µM*	u	13µM*	u	5.8µM*
C/C(=N\O)c1ccc2c3c([nH]c2c1)CCCC3	62%	0%	i	8.2µM*	i	-11%
O=C(Nc1ccc(CN2CCOCC2)cc1)c1ccc(-c2ccc(Cl)cc2Cl)o1	u	15µM*	i	i	i	u
COc1ccc(CN2CCN(C(=O)c3cccs3)CC2)cc1	5%	-4%	21µM*	i	i	-1%
c1ccc(CC2CCN(c3ncnc4sccc34)CC2)cc1	u	12µM*	i	i	i	u
O=C(NCc1ccccc1)C1CCCN(S(=O)(=O)c2cccc3nonc23)C1 (stereo not given)	4%	1%	18µM*	i	i	4%
CCNC(=S)NNC(=O)c1csc(CC)c1	10%	-7%	i	u	i	2%
COc1ccc(-c2cc3ccc(O)c(CN4CCC(C)CC4)c3oc2=O)cc1OC	9%	x	i	i	x	x
Cc1cccc(-n2cnc(C(=O)NNC(=S)Nc3ccc(Cl)cc3)c2)n1	-10%[11.3 µM]	-22%	i	13µM*	i	-23%
O=C(CSc1n[nH]c(-c2ccccn2)n1)Nc1ccccc1	u	u	i	u	i	21µM*
Cc1ccc(S(=O)(=O)c2ncccc2[N+](=O)[O-])cc1	x	9.2µM*	u	u	5µM*	23µM*
Cc1ccc(NC(=O)c2ccc(OCC3CCCO3)cc2)nc1 (stereo not given)	-2%	2%	u	i	i	-3%
O=S(=O)(c1ccc(F)cc1)N1CCC(c2nc3ccccc3[nH]2)CC1	11%	-25%	u	i	i	-1%
CC(=O)N1CCCC1c1nc2ccccc2n1Cc1ccccc1Cl (stereo not given)	2%	x	i	i	i	x
O=C(NCc1ccc2c(c1)CCN2C(=O)c1ccccc1)c1ccco1	x	x	i	i	x	x
Cc1ccc(-c2noc(CN(C(=O)Cc3ccccc3)C(C)C)n2)cc1	2%	-16%	23µM*	i	i	-30%
O=C(NC(c1ccc(Cl)cc1)c1cnccn1)C1CCN(Cc2ccc(Oc3ccccc3)cc2)CC1 (stereo not given)	u	u	u	u	u	16µM*
CC1CN(Cc2cccn2-c2ncccn2)Cc2cc(Cl)ccc2O1 (stereo not given)	x	x	x	x	i	x
COc1cccc(C(=O)N=c2sc3c(C)ccc(OC)c3n2C)c1	112%	16%	i	i	i	0%
O=C(NCCc1nc(-c2ccc(F)cc2)no1)c1ccc(F)cc1	-17%	8%	i	i	i	11%
O=C(CCc1ccccc1)NC1(Cc2ccccc2)CCN(CCc2cccs2)C1=O (stereo not given)	-22%	-3%	i	i	u	-16%
CCOc1ccc(NC(=S)Nc2cc(OC)c(Cl)cc2OC)cc1	-17%	10%	16µM*	i	i	6%
CNC(=O)c1c(NC(=O)c2cc(=O)c3ccccc3o2)sc2c1CCC2	8%	x	i	i	i	x
CC1(C)C[C@H](O)[C@]2(CO)[C@H](O)C[C@]3(C)C(=CCC4[C@@]5(C)CC[C@H](O)C(C)(C)C5CC[C@]43C)[C@@H]2C1 (stereo not given in full)	u	21µM*	u	u	u	u
CSc1cccc(NC(=O)NCc2cccc(CNC(=O)Nc3cccc(SC)c3)c2)c1	x	23µM*	i	u	u	u
SMILES	ATXN2 expr inh	HT1080NT lethal	KB-V1 MDR tox	KB-3-1 tox	S2 tox	HT1080 IDH1KD tx
O=C(CSc1nc2ccccc2c(=O)n1NC(=O)Cc1ccccc1)NCc1ccco1	8%	8%	18µM*	i	i	5%
Clc1ccc2nc(N3CCNCC3)nc(-c3ccccc3)c2c1	u	-10%	18µM*	u	i	20%
Cc1nn(Cc2ccccc2)c(Cl)c1C(=O)NCCc1ccccc1	7%	-1%	i	i	i	-4%
CC(C)c1ccc(NC(=O)CSc2nc(=O)n(Cc3cccnc3)c3c2CCC3)cc1	-39%	x	i	i	i	x
COc1ccc(CCNC(=O)Cn2c(-c3ccc(F)cc3)cc(C(C)=O)c2C)cc1OC	x	x	i	i	x	x
COc1cccc(-c2cc(=O)c3cc(NC(=O)c4ccc(Cl)cc4)ccc3[nH]2)c1	8%	-6%	i	1.3µM*	i	0%
Cc1cc(C)cc(N2C(=O)CSC23C(=O)N(CC(=O)Nc2ccc(F)cc2F)c2ccccc23)c1 (stereo not given)	4%	x	i	i	i	x
COc1cccc(C(=O)N2CCC(N3CCN(Cc4ccc(F)cc4)C(=O)C3=O)CC2)c1	2%	x	i	i	i	x
Cc1cc(=O)[nH]c(N/N=C/c2ccccn2)n1	u	u	u	u	i	u
O=c1c2cccc3c2c(nn1CN1CCOCC1)-c1ccccc1-3	-16%	-24%	1.6µM*	4.1µM*	i	u
Cc1cccc(N=C2NN=C(c3c(C)[nH]c4ccccc34)CS2)c1	28µM*	u	u	i	u	18µM*
CCCNC(=O)c1cc2n(n1)CCCN(Cc1ccc(F)cc1)C2=O	1%	x	i	i	i	x
O=C1CCCc2c(O)cccc21	57%	x	x	x	i	x
CCCCCCN1C2=NCCN2c2ccccc21	-24%	-8%	u	i	i	-8%
Cc1ccc(NC(=O)CSc2nc3c(cc2C#N)C(=O)CCC3)cc1S(=O)(=O)N(C)C	-14%	5%	i	i	u	-5%
Cc1ccsc1/C=C1/SC(=O)N(CC(=O)N2CCOCC2)C1=O	13%	8%	i	i	i	18%
COCCNc1nc(NCC2CCCCC2)c2sc(-c3ccccc3)cc2n1	35µM*	18µM*	u	u	18µM*	18µM*
CC(=O)c1ccc(N2CCN(C(=O)CCCCn3c(=O)[nH]c4ccccc4c3=O)CC2)cc1	4%	x	i	i	i	x
COc1ccc(C2CC(=O)N(CC(=O)Nc3cccc(C)c3C)c3ccccc3S2)cc1OC (stereo not given)	-11%	x	u	i	u	x
COc1ccc(CSCC(=O)N/N=C/c2ccccc2O)cc1	25µM*	u	i	u	i	u
O=C(CNCc1ccccc1)Nc1ccc(Oc2ccccc2)cc1	-7%[11.3 µM]	7.3µM*	i	5.2µM*	i	6.5µM*

Compound activity as filed in PubChem.
